This passage reports inhibition results from PubChem BioAssay AID1847 (The Scripps Research Institute Molecular Screening Center, 2009).

The inhibition is the relative decrease from the control value, in per cent.

Where “and” joins values, the source holds several entries; their conditions need not be identical. Identical values can stand only once. Hit rate of the full screen: of about 2,300 compounds, about 1,100 (48%) were called active. So high a share suggests a set chosen from earlier hits. These entries were drawn from the full list. Values without a mark were called inactive.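 How the source made its calls: active means inhibition above the mean inhibition of all tested sample wells plus 3 SD (cut at about 10% in these data); inactive means the rest.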

The target in this assay is Luciferin 4-monooxygenase (Photinus pyralis) (UniProt P08659). Briefly: firefly luciferase inhibitors, HSP90 counter-screen, confirmation, artefact control for HSP90 inhibitor project, biochemical, luminescence, triplicate (AID 1847).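 Further: 0% = DMSO with luciferase and 100% = wells lacking luciferase.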 The settings on record: purified native firefly luciferase, at 5.9 µM, active compounds read high.
Chain of Luciferin 4-monooxygenase (Photinus pyralis) (P08659 whole entry, looked up): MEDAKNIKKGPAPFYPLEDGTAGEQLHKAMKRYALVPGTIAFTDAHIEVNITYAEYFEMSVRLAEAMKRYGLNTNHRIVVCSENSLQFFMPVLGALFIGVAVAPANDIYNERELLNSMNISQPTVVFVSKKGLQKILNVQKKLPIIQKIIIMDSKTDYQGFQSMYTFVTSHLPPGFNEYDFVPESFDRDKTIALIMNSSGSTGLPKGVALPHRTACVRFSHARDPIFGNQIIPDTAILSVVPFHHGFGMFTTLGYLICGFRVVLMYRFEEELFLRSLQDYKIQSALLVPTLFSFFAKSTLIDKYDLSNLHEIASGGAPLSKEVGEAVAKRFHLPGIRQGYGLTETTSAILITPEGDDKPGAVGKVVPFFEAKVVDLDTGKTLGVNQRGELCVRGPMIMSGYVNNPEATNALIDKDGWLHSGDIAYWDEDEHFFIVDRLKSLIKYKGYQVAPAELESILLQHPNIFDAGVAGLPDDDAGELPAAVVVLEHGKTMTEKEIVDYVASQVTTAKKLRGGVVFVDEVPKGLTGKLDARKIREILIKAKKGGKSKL
Consider `CN(c1ccc2nc3ccccc3c(=O)n2n1)C1CCCCC1`, for which the inhibition is 87.3% (active).
Consider `Cn1c(-c2ccco2)nc2cc3ccccc3cc21`, for which the inhibition is 51.4% (active).
As to `CCCCOCCCNC(=O)c1ccccc1OCC`, the inhibition was -6.47%.
With `CCOc1ccc(OCc2cccc(C(=O)N(CC)CC)c2)cc1`, the inhibition is 22.5% (active).
On to `Cc1nn(CC(=O)Nc2ccc(F)cc2)c(=O)c2ccccc12`, for which the inhibition is -7.73%.
With `CC(C)c1nc2ccc(C(=O)O)cc2[nH]1` the figure was 31.5% (active); with `O=C(Nc1cccnc1)c1noc2c1CCCCC2`, 38.6% (active).
In the case of `CCOC(=O)c1nc(C)n(-c2ccc(Cl)cc2Cl)n1`, the inhibition was -5.2%.
As for `CCc1ccc2oc(-c3ccc(N)cc3)nc2c1`, the inhibition is 51% (active).
Take `Cc1sc2nc(CSCC(=O)Nc3c(Cl)cccc3Cl)[nH]c(=O)c2c1C`: the inhibition was -10.5%.
Turning to `Cc1cnc(NC(=O)c2ccccn2)s1`, the inhibition was 15.6% (active).
Take `Cc1nc2ccc(C(=O)O)cc2[nH]1`: the inhibition was 4.87%.
Turning to `COc1ccc(Cl)cc1NC(=O)Cn1nc(-c2ccc(C)cc2)n(C)c1=S`, the inhibition is -10.3%.
Regarding `CC(OC(=O)c1ccc2noc(-c3ccccc3)c2c1)C(N)=O` (stereo not given), the inhibition is -3.9%.
In the case of `COC(=O)C1[C@H]2SC(C)(C)C(C(=O)OC)N2C(=O)N1Cc1nc2ccccc2s1` (stereo not given in full), the inhibition was -10.3%.
As for `CCOc1ccc(OCc2ccc(C(=O)N(C)c3ccccc3)o2)cc1`, the figure is -13.3%.
Take `Clc1cccc(N=C2NN=C(c3ccc4c(c3)OCCO4)CS2)c1`: the inhibition was 36.7% (active).
In the case of `Cc1ccc(Nc2nc(-c3ccc(O)cc3O)cs2)nc1`, the inhibition was -25.8%.
As for `COc1cc(SC)ccc1C(=O)Nc1nc(C)cs1`, the figure is 90.1% (active).
With `Cc1ccc(C(=O)CSc2ccccc2C(=O)O)cc1`, the inhibition was -0.87%.
With `CCOC(=O)C1=C(c2ccc(OC)cc2)C(=O)c2ccccc2C1=O` the figure was -5.23%.
As to `COCc1cc(=O)[nH]c2cc(NC(=O)C(F)(F)F)c(C)cc12`, the inhibition is -7%.
As for `Nc1ccc(-c2nnc(-c3ccccc3)o2)cc1`, the figure is -10.8%; as for `COc1ccc(-c2cn3ccc(C)cc3n2)cc1`, 69.7% (active); as for `CN(C)c1ccc(-n2cccc2/C=N/n2cnnc2)cc1`, -11.7%.
On to `O=C(Cn1c[n+](CC(=O)c2ccc([N+](=O)[O-])cc2)cn1)c1ccc([N+](=O)[O-])cc1`, for which the inhibition is -6.5% and -8.93%.
As for `COc1ccc(CNC(=O)/C(C#N)=C/c2cccc(OC)c2OC)cc1`, the figure is -0.6%.
As for `CC(C)Nc1ccc(-n2nc3ccccc3[n+]2[O-])cc1`, the inhibition is 44% (active).
As for `Cc1nc(NC(=O)c2cccc(Cl)c2)sc1-c1csc(Nc2cccc(Cl)c2)n1`, the figure is -10.7%.
With `Cc1ccc(-n2c(SCC(=O)Nc3ncc(Cl)cc3Cl)nc3ccccc32)cc1` the figure was -5.93%; with `COc1ccc(-n2nnnc2-c2nc3ccccc3s2)cc1`, 52.3% (active).
Consider `COc1cc(NS(=O)(=O)c2ccc3ccccc3c2)c2ncccc2c1`, for which the inhibition is -7.83%.
In the case of `CCOc1c(Br)cc(/C=C2\C(=O)N(CCC#N)N=C2C)cc1OC`, the inhibition was 29.9% (active).
Take `O=C(Nc1ccc2c(c1)OCCO2)C1CCCN(c2ncccn2)C1` (stereo not given): the inhibition is 20.5% (active).
For `COc1cc(C(=O)NN(CCC#N)C2=NS(=O)(=O)c3ccccc32)cc(OC)c1OC`, the inhibition was -6.77%.
As to `C=CCN1CCN(C(=O)CCCc2ccccc2)CC1`, the inhibition is 37.2% (active).
With `CC(C)(C)OC(=O)c1c(N)n(CCCN2CCCC2=O)c2nc3ccccc3nc12` the figure was -7.33%; with `c1c2c(cc3sc(N4CCCCC4)nc13)OCCO2`, 80% (active).
As for `O=C(Nc1nc2ccccc2s1)c1ccc2c(c1)OCO2`, the figure is 56% (active); as for `CCOc1ccc(C2NC(=S)NC3=C2CCc2ccccc23)cc1` (stereo not given), 27.2% (active); as for `COc1cc(CNC2CCCCC2)c(Br)cc1OC1CCCC1`, 1%.
As for `COc1ccc(-c2nc(-c3ccccc3)no2)c(OC)c1`, the figure is 81.7% (active); as for `CC(C)CNC(=O)CC(NCC(C)C)C(=O)O` (stereo not given), -6.07%.
On to `O=C(Nc1ccccc1C(=O)O)c1ccc(N2C(=O)C3CC=CCC3C2=O)cc1` (stereo not given), for which the inhibition is -15.7%.
As for `COc1ccc(Nc2ncnc3ccc(Br)cc23)c(OC)c1`, the figure is 55.5% (active).
Regarding `COc1ccc(C(=O)/C=C/Nc2ccccn2)cc1`, the inhibition is 90.9% (active).
As for `COC(=O)c1sc(NC(=O)c2csc3c2CCCC3)nc1C`, the figure is -24.8%; as for `CCN(CCCNC(=O)c1ccc2c(c1)NC(=O)CN2C)c1cccc(C)c1`, -5.03%.
As for `Cc1ccsc1C(=O)OCC(=O)c1cc(C)n(CC2CCCO2)c1C` (stereo not given), the figure is 85.4% (active); as for `O=c1oc(/C=C/c2ccccc2)nc2ccccc12`, -16.5%.
As to `Cc1cccc(C(=O)OC(C)CN2CCN(C)CC2)c1` (stereo not given), the inhibition is -7.93%.
For `CCCCC(=O)Nc1nc(C)c(-c2csc(Nc3ccc(Cl)cc3)n2)s1`, the inhibition was -9.5%.
On to `CCCS(=O)(=O)N1CCCC(C(=O)NCCN2CCCCC2C)C1` (stereo not given), for which the inhibition was -4.93%.
Consider `CCN(CC)CCn1c(N)c(S(=O)(=O)c2ccccc2)c2nc3ccccc3nc21`, for which the inhibition was -7.93%.
In the case of `COc1ccc(/C=C/c2noc(-c3ccccc3OC(C)=O)n2)cc1`, the inhibition is -12.5%.
As to `Cc1ccc(C(=O)COC(=O)c2cccc(N3C(=O)c4c(C)nc5ccccc5c4C3=O)c2)cc1C`, the inhibition is -20.1%.
`O=C(Cc1ccccc1)N1CCN(S(=O)(=O)c2ccc([N+](=O)[O-])cc2)CC1`: the inhibition is -3.47%.
Consider `N#C/C=C\Oc1ccc(Cl)cc1N`, for which the inhibition is -7.1%.
Turning to `Cc1ccc(C(=O)O/N=C(\N)c2ccccn2)cc1Cl`, the inhibition is 79.1% (active).
As for `CCOc1ccc(N/C=C/C(=O)c2ccccc2)cc1`, the figure is 62.8% (active).
As to `CCOC(=O)CNC(=O)c1nn(-c2cccc(OC)c2)c(=O)c2ccccc12`, the inhibition was -3.73%.
As for `CN(CCO)c1ccc(/C=N/Nc2nncc3ccccc23)cc1`, the figure is 84.2% (active); as for `Clc1ccc2nc(CSc3ccccc3)cn2c1`, 53% (active).
Take `CSCCC(C(=O)NC1=NCCS1)N1C(=O)c2ccccc2C1=O` (stereo not given): the inhibition was -8.47%.
As for `Clc1ccc(-c2cc(-c3ccccn3)on2)c(Cl)c1`, the figure is 81.9% (active); as for `Cc1csc(SCC(=O)Nc2sccc2C#N)n1`, 8.6%; as for `C/C(=N\NC(=S)NC1CCCCC1)c1ccc(C)o1`, -11.1%.
Regarding `CCCOc1ccc(C(=O)NCCc2ccccc2)cc1`, the inhibition was 44% (active).
For `COc1ccc(/C=N/Nc2ccccc2C(=O)O)cc1`, the inhibition is 23.4% (active).
`CCc1nc(SCC(=O)Nc2ccccc2OC)n[nH]1`: the inhibition was 0.13%.
For `c1ccc(-c2noc(-c3cccs3)n2)nc1`, the inhibition was 27.4% (active).
For `CCOc1ccc(-c2nnc(-c3ccco3)o2)cc1`, the inhibition is 56.9% (active).
Turning to `Cc1cccc(NC(=O)/C=C/c2ccc3c(c2)OCO3)n1`, the inhibition was 30.9% (active).
Take `Cc1nnc(SCC(=O)N2c3ccccc3C(C)(c3ccc(Cl)cc3)CC2(C)C)s1` (stereo not given): the inhibition is -1.27%.
`Cc1ccc2nc(-c3ccc(Br)cc3)cn2c1`: the inhibition was 81.5% (active).
In the case of `COc1ccc(C(=O)Nc2ccccc2C(=O)N/N=C/c2ccccc2OC)cc1`, the inhibition was 43.8% (active).
As to `COc1cccc2c(C)c(C(=O)O)[nH]c12`, the inhibition is 30.6% (active).
Take `O=C(OC1CCOC1=O)c1ccc(-c2nc3ccccc3s2)s1` (stereo not given): the inhibition is 65.2% (active).
For the compound `Cc1cc(C(=O)COC(=O)C2CC2)c(C)n1-c1ccc(F)cc1`, the inhibition is 88.4% (active).
With `Cc1cccc(CCNC(=O)Cn2ncc3c([nH]c4ccc(C)cc43)c2=O)c1` the figure was -0.53%; with `O=[N+]([O-])/C=C/c1ccc2c(ccn2Cc2ccccc2)c1`, 5.87%; with `Cc1ccc(-c2cn3cc(C)ccc3n2)cc1`, 87.3% (active).
As to `Cc1nc2cc(NC(=O)Nc3cccc(F)c3)ccc2n1C`, the inhibition is 21.4% (active).
For the compound `COC(=O)c1sc(NC(=O)c2ccc(OC)cc2OC)nc1C`, the inhibition is 56.6% (active).
Take `CCCCCc1ccc(-c2ccc(C(=O)O)cc2)nc1`: the inhibition is 57.8% (active).
`O=C1CCC([N+](=O)[O-])C(c2ccccc2Br)N1` (stereo not given): the inhibition was -7.7%.
As for `O=C(CSC(=S)N1CCOCC1)c1ccccc1`, the figure is 34.5% (active).
Turning to `COc1cccc(/C=C/c2ccc3ccccc3n2)c1OC(C)=O`, the inhibition is -12.7%.
Regarding `CCS(=O)(=O)c1cc([N+](=O)[O-])c(Sc2ccccc2N)s1`, the inhibition is 46% (active).
As for `Cc1ccc(Nc2nc(-c3sc(NC(=O)c4ccccc4)nc3C)cs2)cc1`, the figure is -23.6%; as for `CCCCNC(=O)Nc1c(C)cc(SC#N)cc1C`, -1.43%; as for `O=C(O)c1ccc(N=NN2CCOCC2)cc1`, -12.9%.
On to `O=C(Nc1ccccc1)c1ccc2c(c1)OCCCO2`, for which the inhibition is 32.8% (active).
With `CCOC(=O)N1CCN(Cc2nc3c(c(=O)n(C)c(=O)n3C)n2Cc2ccccc2)CC1`, the inhibition is -8.93%.
Regarding `CCc1ccc(Nc2ncc3c(n2)CC(c2ccco2)CC3=O)cc1` (stereo not given), the inhibition is -15%.
As for `COc1ccc(C(=O)Nc2ccccc2C(=O)N/N=C/c2ccc(O)c(OC)c2)cc1`, the figure is 93.5% (active); as for `c1ccc(-c2ccc3c(c2)NC(C2Nc4cc(-c5ccccc5)ccc4O2)O3)cc1` (stereo not given), -6.37%; as for `Cc1ccc2nc(/C(C#N)=C\c3ccc(OC(=O)c4cccs4)cc3)[nH]c2c1`, -9.37%.
As to `O=C(CN1C(=O)c2ccccc2S1(=O)=O)N1CCc2ccccc21`, the inhibition is -9.57%.
As for `Oc1c(C=Nc2cccc3nsnc23)ccc2ccccc12`, the figure is -18.8%.
